This is an account of results in PubChem BioAssay (Tox21).

Unmarked numbers belong to inactive results. Results filed as inconclusive are left out. The source made the active and inactive calls. Unless noted, the call rests on the fitted dose curve; in most records, active means well fitted curve in the direction sought with a large enough effect in the repeat runs; inconclusive means weak or mixed curves; inactive means no such curve, though single readings can be large; an effect the other way counts as inactive or inconclusive.

Assay [1] can be described thus: A CellTox Green Cytotoxicity Assay to monitor cytotoxicity in HEK293 cells - 32 hour (AID 1224881). Further: nearly all actives have a fitted effect of over 40% in size. Further: potency means the concentration at half of the fitted maximal effect. The essentials: (§1)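 Nonlytic real-time cytotoxicity: HEK293 + CellTox Green reagent plated, 5 h preincubation, pintool compound addition (23 nL in DMSO), 37 C for 40 h, fluorescence measured at successive time points.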
A short description of assay [2]: A CellTox Green Cytotoxicity Assay to monitor cytotoxicity in HepG2 cells - 0 hour (AID 1224882). Further: nearly all actives have a fitted effect of over 35% in size. The procedure, abridged:
(§2)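 Read-out is fluorescence of a cyanine dye excluded from live cells that stains DNA of dead HepG2 cells, with signal proportional to cytotoxicity. Plates were read at 0, 8, 16, 24, 32 and 40 h after compound addition.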

The nature of assay [3]: A CellTox Green Cytotoxicity Assay to monitor cytotoxicity in HEK293 cells - 8 hour (AID 1224884). Further: nearly all actives have a fitted effect of over 35% in size. Further: potency means the concentration at half of the fitted maximal effect. The essentials: as §1
Assay [4] is described as follows: qHTS RealTime-Glo MT Cell Viability Assay in HepG2 cells - 16 hour (AID 1224885). Further: nearly all actives have a fitted effect of over 50% in size. Further: potency means the concentration at half of the fitted maximal effect. The procedure, abridged: (§3)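 Cells + NanoLuc/prosubstrate dispensed (600 cells/well) → 5 h at 37 C/5% CO2 → compounds in DMSO transferred → 40 h incubation at 37 C, luminescence read at 0, 8, 16, 24, 32, 40 h.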
(In general: qHTS replaces the single test concentration by a dilution series.)

Assay [5] can be described thus: qHTS RealTime-Glo MT Cell Viability Assay in HEK293 cells - 24 hour (AID 1224886). Further: nearly all actives have a fitted effect of over 50% in size. Further: potency means the concentration at half of the fitted maximal effect. The essentials:
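Tox21 10K qHTS, HEK293, 600 cells/well, RealTime-Glo reagent co-dispensed with cells; 5 h preincubation, compound by pintool, 37 C, luminescence at 0–40 h.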

A short description of assay [6]: qHTS RealTime-Glo MT Cell Viability Assay in HEK293 cells - 8 hour (AID 1224887). Further: nearly all actives have a fitted effect of over 50% in size. Further: potency means the concentration at half of the fitted maximal effect. The essentials:
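Cells were seeded together with NanoLuc luciferase and a prosubstrate that viable cells reduce to a luciferase substrate. After a 5 h incubation at 37 C/5% CO2, compounds were added and luminescence was measured repeatedly during 40 h of treatment.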

Assay [7] in a line: A CellTox Green Cytotoxicity Assay to monitor cytotoxicity in HEK293 cells - 16 hour (AID 1224888). Further: nearly all actives have a fitted effect of over 35% in size. Further: potency means the concentration at half of the fitted maximal effect. The essentials:
as §1

A short description of assay [8]: qHTS RealTime-Glo MT Cell Viability Assay in HepG2 cells - 0 hour (AID 1224889). Further: nearly all actives have a fitted effect of over 50% in size. The procedure, abridged: as §3
Assay [9] in a line: A CellTox Green Cytotoxicity Assay to monitor cytotoxicity in HepG2 cells - 8 hour (AID 1224890). Further: nearly all actives have a fitted effect of over 45% in size. Further: potency means the concentration at half of the fitted maximal effect. The procedure, abridged: as §2
Assay [10] can be described thus: qHTS assay to identify small molecule antagonists of the androgen receptor (AR) signaling pathway using the MDA cell line in the presence of 0.5 nM R1881 - cell viability counter screen (AID 1259242). Further: nearly all actives have a fitted effect of over 45% in size. Further: potency means the concentration at half of the fitted maximal effect. The essentials: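 Counter screen for cytotoxicity run in the same wells as the AR antagonist reporter screen: MDA-kb2 cells were treated 16 hr with test compounds and 0.5 nM R1881, then live-cell protease activity was measured by fluorescence.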

Assay [11] concerns the target Estrogen receptor (Homo sapiens) (UniProt P03372). Briefly: qHTS assay to identify small molecule antagonists of the estrogen receptor alpha (ER-alpha) signaling pathway using the BG1 cell line in the presence of 0.1 nM 17-beta-estradiol (AID 1259244). Further: nearly all actives have a fitted effect of over 50% in size. Further: potency means the concentration at half of the fitted maximal effect. The procedure, abridged: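 Cells: VM7Luc4E2, endogenous ER-alpha, 4x ERE-luc stable. Pre-culture 5 d, phenol red-free, charcoal-stripped FBS. Plated 24 h, compound + E2 0.1 nM final, 22 h 37C/5% CO2. Readout ONE-Glo luminescence.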

Assay [12] can be described thus: qHTS assay to identify small molecule phospholipidosis (PLD) inducers (AID 1259344; active means well fitted curve in the direction sought with a large enough effect; an effect the other way counts as inactive or inconclusive). The procedure, abridged:
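HepG2 cells on collagen I, attached 4 h at 37 C, were co-treated with compound and LipidTOX Red dye for 24 h at 37 C, then fixed with paraformaldehyde plus Hoechst 33342 and imaged by high-content microscopy for phospholipid accumulation.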

Assay [13] in a line: qHTS assay to identify small molecule HDAC inhibitors (AID 1259364). Further: top concentration of the series differs between compounds; nearly all actives have a fitted effect of over 45% in size. The essentials:
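Luminescence from a cell-permeant luminogenic class I/II HDAC substrate reports endogenous deacetylase activity in intact HCT-116 cells treated with compounds for 2 h.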

Assay [14] can be described thus: qHTS assay to identify small molecule HDAC inhibitors - cell viability counter screen (AID 1259365). The procedure, abridged:
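CellTiter-Glo luminescence (30 min, room temperature) reported viability after a 2 h compound exposure at 37 C. Cells: wild-type HCT-116, 1,500 per well, seeded the night before.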

Assay [15] in a line: qHTS assay to identify small molecule agonists of the sonic hedgehog signaling (Shh) pathway (AID 1259368; calls by dose curve;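 further: NIH/3T3-derived 3T3Gli1-Luc cells carrying a stable Gli1-driven firefly luciferase reporter; series mostly up to about 92 µM; nearly all actives have a fitted effect of over 15% in size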). The essentials:
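3T3Gli1-Luc (NIH/3T3 clone, stable Gli1-Luc); 4 hr pre-incubation, then cpd in DMSO 24 hr, 37 C/5% CO2; luciferase reagent 30 min RT; luminescence.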

Assay [16] is described as follows: A CellTox Green Cytotoxicity Assay to monitor cytotoxicity in HepG2 cells - 32 hour (AID 1224883). Further: nearly all actives have a fitted effect of over 50% in size. Further: potency means the concentration at half of the fitted maximal effect. The essentials: as §2
Assay [17] is described as follows: qHTS assay to identify small molecule antagonists of the estrogen receptor alpha (ER-alpha) signaling pathway using the BG1 cell line in the presence of 0.1 nM 17-beta-estradiol - cell viability counter screen (AID 1259241). Further: nearly all actives have a fitted effect of over 40% in size. The procedure, abridged:
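Cytotoxicity counter-screen: live-cell protease activity measured by fluorescence (30 min reagent step) in the same wells. Cells were VM7Luc4E2 with endogenous ER-alpha and ERE-driven luciferase, treated 22 hr at 37C alongside 0.1 nM 17beta-estradiol final.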

Assay [18] is described as follows: qHTS assay to identify small molecule agonists of the sonic hedgehog signaling (Shh) pathway - cell viability counter screen (AID 1259366). Further: nearly all actives have a fitted effect of over 50% in size. Further: potency means the concentration at half of the fitted maximal effect. The essentials:
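Cytotoxicity counter screen: CellTiter-Fluor reagent added after 23 h compound exposure, then 1 h at 37C and fluorescence read. Cells were 3T3 Gli1-Luc, seeded 2,000 per well and dosed 4 h post-plating.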

Assay [19] is described as follows: qHTS assay to identify small molecule antagonists of the sonic hedgehog signaling (Shh) pathway - cell viability counter screen (AID 1259367). Further: nearly all actives have a fitted effect of over 55% in size. The procedure, abridged: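 NIH/3T3-derived Gli1-Luc reporter cells (2,000 per well) rested 4 hr at 37 C, then received DMSO compounds plus conditioned medium. After 23 hr of treatment, CellTiter-Fluor was added for 1 hr at 37C and fluorescence read.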

Assay [20] has as its target Androgen receptor (Homo sapiens) (UniProt P10275). Put plainly: qHTS assay to identify small molecule antagonists of the androgen receptor (AR) signaling pathway using the MDA cell line in the presence of 0.5 nM R1881 (AID 1259243). Further: nearly all actives have a fitted effect of over 50% in size. The essentials:
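Luciferase luminescence is the read-out: compounds are tested for suppressing 0.5 nM R1881-driven MMTV reporter activity in MDA-kb2 cells after 16 hr at 37C.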

Sequence of Estrogen receptor (Homo sapiens) (P03372 whole entry, looked up): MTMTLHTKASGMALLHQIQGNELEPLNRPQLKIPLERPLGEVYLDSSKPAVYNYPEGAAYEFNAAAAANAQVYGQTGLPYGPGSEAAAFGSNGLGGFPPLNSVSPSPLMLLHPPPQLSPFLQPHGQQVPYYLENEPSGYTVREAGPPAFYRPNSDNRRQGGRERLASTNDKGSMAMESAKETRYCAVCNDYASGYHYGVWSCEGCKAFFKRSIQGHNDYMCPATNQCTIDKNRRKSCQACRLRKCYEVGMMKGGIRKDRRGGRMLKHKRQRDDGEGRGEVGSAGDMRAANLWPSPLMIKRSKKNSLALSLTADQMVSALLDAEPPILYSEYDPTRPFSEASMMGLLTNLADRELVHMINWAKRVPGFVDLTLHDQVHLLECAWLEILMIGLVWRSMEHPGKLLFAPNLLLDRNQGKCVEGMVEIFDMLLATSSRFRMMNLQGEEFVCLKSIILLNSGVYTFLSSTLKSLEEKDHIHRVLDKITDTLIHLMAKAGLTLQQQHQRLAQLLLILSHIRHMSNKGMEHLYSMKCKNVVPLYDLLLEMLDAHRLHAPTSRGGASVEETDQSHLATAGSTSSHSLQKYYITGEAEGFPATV
Sequence of Androgen receptor (Homo sapiens) (P10275 whole entry, looked up): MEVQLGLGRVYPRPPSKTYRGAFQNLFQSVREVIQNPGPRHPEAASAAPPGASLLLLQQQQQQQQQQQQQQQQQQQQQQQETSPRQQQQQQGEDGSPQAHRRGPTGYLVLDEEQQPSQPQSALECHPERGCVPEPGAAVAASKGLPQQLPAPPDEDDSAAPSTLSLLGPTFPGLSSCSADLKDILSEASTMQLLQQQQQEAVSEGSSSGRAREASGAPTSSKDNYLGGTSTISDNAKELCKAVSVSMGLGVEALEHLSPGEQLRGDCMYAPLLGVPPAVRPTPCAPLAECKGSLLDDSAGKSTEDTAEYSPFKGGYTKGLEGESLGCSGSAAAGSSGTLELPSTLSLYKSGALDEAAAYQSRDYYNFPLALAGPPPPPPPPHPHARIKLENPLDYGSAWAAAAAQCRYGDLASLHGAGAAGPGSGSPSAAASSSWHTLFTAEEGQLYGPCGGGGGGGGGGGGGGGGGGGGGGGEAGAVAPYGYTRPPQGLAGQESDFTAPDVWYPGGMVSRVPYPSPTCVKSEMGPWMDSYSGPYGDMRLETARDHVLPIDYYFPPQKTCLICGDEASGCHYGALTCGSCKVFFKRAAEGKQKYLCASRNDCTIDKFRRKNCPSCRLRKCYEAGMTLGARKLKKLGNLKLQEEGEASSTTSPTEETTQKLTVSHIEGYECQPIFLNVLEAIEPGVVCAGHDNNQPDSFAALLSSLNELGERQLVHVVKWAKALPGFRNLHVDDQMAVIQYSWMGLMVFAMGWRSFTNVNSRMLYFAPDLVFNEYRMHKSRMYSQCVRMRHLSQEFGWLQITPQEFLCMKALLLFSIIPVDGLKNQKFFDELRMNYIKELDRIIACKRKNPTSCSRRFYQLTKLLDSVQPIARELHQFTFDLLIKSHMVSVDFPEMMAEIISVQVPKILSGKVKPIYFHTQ

In the case of `CC(C)COCC(CN(Cc1ccccc1)c1ccccc1)N1CCCC1` (stereo not given), the Potency in [1] was 23.9 µM (active); in assay [3] it was 21.3 µM (active); in assay [4], 21.3 µM (active); in assay [5], 15.1 µM (active); in [6], 15.1 µM (active); in assay [7] it was 23.9 µM (active). For the same compound, the Potency in [9] is 23.9 µM (active); in assay [10], 29.8 µM (active); in assay [11] it was 29.8 µM (active). Further, the Potency result in assay [2], in assay [8], in assay [12], in assay [13], in assay [14] and in assay [15] was “inactive” throughout.
For the compound `CC(C)C[C@H](NC(=O)[C@H](CCc1ccccc1)NC(=O)CN1CCOCC1)C(=O)N[C@@H](Cc1ccccc1)C(=O)N[C@@H](CC(C)C)C(=O)[C@@]1(C)CO1`, the Potency is 0.301 µM (active) in assay [1]; 0.0239 µM (active) in assay [16]; 0.0674 µM (active) in assay [5]; 16.8 µM (active) in assay [10]; 0.168 µM (active) in [11]. Also, the Potency entry in assay [2], in [6], in assay [7], in assay [8], in assay [9] and in [17] was “inactive” throughout. In addition, the Potency result in assay [12], in assay [13], in assay [14], in assay [18], in assay [19] and in assay [15] was “inactive” each time.
`CC(C)=CCC/C(C)=C/CC/C(C)=C/C(=O)OCC(=O)[C@@]1(O)CC[C@H]2[C@@H]3CCC4=CC(=O)C=C[C@]4(C)[C@H]3[C@@H](O)C[C@@]21C`: the Potency entry in assay [1], in assay [2], in assay [16], in assay [3], in [7] and in assay [8] was “inactive” each time. Besides, the Potency result in assay [9], in assay [20], in assay [13], in assay [14], in [18] and in [19] was “inactive” throughout. In addition, the Potency result in assay [15] was “inactive”. Also, the Potency in [6] is 6.01 µM (active); in assay [11] it was 26.6 µM (active).
In the case of `C[C@@H](CN(C)C)CN1c2ccccc2Sc2ccccc21`, the results for the Potency in assay [1] and in [16] were 13.4 µM (active) and 26.8 µM (active), respectively. Moreover, the Potency entry in assay [2], in [3], in [6], in assay [9], in assay [10] and in [11] was “inactive” in each case. For the same compound, the Potency result in assay [13], in assay [14] and in [15] was “inactive” throughout.
Consider `NC1[C@H]2CN(c3nc4c(cc3F)c(=O)c(C(=O)O)cn4-c3ccc(F)cc3F)C[C@@H]12` (stereo not given in full), for which the Potency result in assay [1], in [2], in assay [16], in [4], in assay [5] and in [6] was “inactive” each time. Also, the Potency entry in assay [8], in assay [9], in assay [17], in assay [10], in assay [20] and in assay [12] was “inactive” in each case. The Potency entry in [13], in [14] and in [15] was “inactive” in each case. Also, the Potency in assay [18] is 21.1 µM (active).
On to `CC(=O)c1cc2ccccc2s1`, for which the Potency entry in assay [1], in [2], in assay [16], in assay [4], in [5] and in assay [6] was “inactive” in each case. Further, the Potency result in [7], in assay [8], in assay [9], in [17], in assay [11] and in [13] was “inactive” each time. In addition, the Potency entry in assay [14], in assay [18], in assay [19] and in [15] was “inactive” each time.
`CC1CC(C)C(=O)C1=O` (stereo not given): the Potency entry in assay [1], in assay [2], in [16], in [4], in assay [6] and in [7] was “inactive” throughout. Further, the Potency result in assay [8], in assay [9], in [17], in assay [13], in assay [14] and in [18] was “inactive” each time. Further, the Potency result in assay [19] and in assay [15] was “inactive” throughout. Moreover, the Potency in assay [5] is 13.8 µM (active).
